Measured values: the supplement of paper PMC8728848
The entries come from a sample that favours the strongest signals as a whole.

Key:
Test in all cases: glycan array binding signal (z-score within array); higher = stronger binding
Conditions in all cases: glycan notation: IUPAC condensed, linker removed
[1] = biological target: Fuc(a1-2)Gal(b1-3)GlcNAc(b1-3)[Neu5Ac(a2-6)Gal(b1-4)GlcNAc(b1-6)]Gal(b1-4)Glc
How it was run: (§1)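 Glycan array binding is given as a within-array Z-score, which can be read as non-binding when negative. The arrays, 3228 of them, came from the Consortium for Functional Glycomics database and were retained only where the protein sequence was available. Z-scores were averaged across arrays of the same protein sequence at different concentrations or buffers and across linkers.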

[2] = biological target: Fuc(a1-2)Gal(b1-4)GlcNAc(b1-2)Man
How it was run: as §1

[3] = biological target: Fuc(a1-2)Gal(b1-4)GlcNAc(b1-3)Gal(b1-4)GlcNAc
How it was run: as §1

[4] = biological target: Fuc(a1-2)Gal(b1-4)[Fuc(a1-3)]GlcNAc
How it was run: as §1

[5] = biological target: Fuc(a1-2)Gal6S(b1-3)GlcNAc
How it was run: as §1

[6] = biological target: Fuc(a1-2)Gal6S(b1-3)GlcNAc6S
How it was run: as §1

[7] = biological target: Fuc(a1-2)[Gal(a1-3)]Gal(b1-4)Glc
How it was run: as §1

[8] = biological target: Fuc(a1-2)[Gal(a1-3)]Gal(b1-4)GlcNAc(b1-3)[Fuc(a1-2)[Gal(a1-3)]Gal(b1-4)GlcNAc(b1-6)]GalNAc
How it was run: as §1

[9] = biological target: Fuc(a1-2)[GalNAc(a1-3)]Gal(b1-4)GlcNAc(b1-3)Gal(b1-4)GlcNAc
How it was run: as §1

[10] = biological target: Fuc(a1-2)[GalNAc(b1-3)]Gal
How it was run: as §1

[11] = biological target: Fuc(a1-3)[Gal(b1-4)]GlcNAc(b1-3)Gal(b1-3)[Fuc(a1-4)]GlcNAc
How it was run: as §1

Gal(b1-2)Gal = biological target: Gal(b1-2)Gal
How it was run: as §1

[12] = biological target: Gal(b1-3)GalNAc(a1-3)[Fuc(a1-2)]Gal(b1-4)Glc
How it was run: as §1

[13] = biological target: Gal(b1-3)GlcNAc(b1-3)Gal(b1-4)GlcNAc(b1-3)Gal(b1-4)GlcNAc(b1-2)[Gal(b1-3)GlcNAc(b1-3)Gal(b1-4)GlcNAc(b1-3)Gal(b1-4)GlcNAc(b1-6)]Man(a1-6)[Gal(b1-3)GlcNAc(b1-3)Gal(b1-4)GlcNAc(b1-3)Gal(b1-4)GlcNAc(b1-2)Man(a1-3)]Man(b1-4)GlcNAc(b1-4)[Fuc(a1-6)]GlcNAc
How it was run: as §1

[14] = biological target: Gal(b1-3)GlcNAc(b1-3)Gal(b1-4)[Fuc(a1-3)]GlcNAc
How it was run: as §1

[15] = biological target: Gal(b1-3)[Fuc(a1-4)]GlcNAc(b1-3)Gal(b1-4)[Fuc(a1-3)]GlcNAc
How it was run: as §1

Gal(b1-4)Gal = biological target: Gal(b1-4)Gal
How it was run: as §1

[16] = biological target: Gal(b1-4)GalNAc(b1-3)[Fuc(a1-2)]Gal(b1-4)GlcNAc
How it was run: as §1

Gal(b1-4)Glc = biological target: Gal(b1-4)Glc
How it was run: as §1

Gal(b1-4)GlcNAc(b1-2)Man = biological target: Gal(b1-4)GlcNAc(b1-2)Man
How it was run: as §1

[17] = biological target: Gal(b1-4)GlcNAc(b1-2)Man(a1-3)[Gal(b1-4)GlcNAc(b1-2)Man(a1-6)][Gal(b1-4)GlcNAc(b1-4)]Man(b1-4)GlcNAc(b1-4)[Fuc(a1-6)]GlcNAc
How it was run: as §1

[18] = biological target: Gal(b1-4)GlcNAc(b1-2)Man(a1-3)[Man(a1-6)]Man(b1-4)GlcNAc(b1-4)GlcNAc
How it was run: as §1

[19] = biological target: Gal(b1-4)GlcNAc(b1-2)[Gal(b1-4)GlcNAc(b1-4)]Man(a1-3)[Gal(b1-4)GlcNAc(b1-2)Man(a1-6)]Man(b1-4)GlcNAc(b1-4)GlcNAc
How it was run: as §1

[20] = biological target: Gal(b1-4)GlcNAc(b1-2)[Gal(b1-4)GlcNAc(b1-4)]Man(a1-3)[GlcNAc(b1-4)][Gal(b1-4)GlcNAc(b1-2)[Gal(b1-4)GlcNAc(b1-6)]Man(a1-6)]Man(b1-4)GlcNAc(b1-4)GlcNAc
How it was run: as §1

[21] = biological target: Gal(b1-4)GlcNAc(b1-3)Gal(b1-4)GlcNAc(b1-2)Man(a1-3)[Gal(b1-4)GlcNAc(b1-3)Gal(b1-4)GlcNAc(b1-2)Man(a1-6)]Man(b1-4)GlcNAc(b1-4)[Fuc(a1-6)]GlcNAc
How it was run: as §1

[22] = biological target: Gal(b1-4)GlcNAc(b1-3)Gal(b1-4)GlcNAc(b1-2)[Gal(b1-4)GlcNAc(b1-3)Gal(b1-4)GlcNAc(b1-6)]Man(a1-6)[Gal(b1-4)GlcNAc(b1-3)Gal(b1-4)GlcNAc(b1-2)Man(a1-3)]Man(b1-4)GlcNAc(b1-4)GlcNAc
How it was run: as §1

[23] = biological target: Gal(b1-4)GlcNAc(b1-3)Gal(b1-4)GlcNAc(b1-3)Gal(b1-4)GlcNAc
How it was run: as §1

[24] = biological target: Gal(b1-4)GlcNAc(b1-6)GalNAc
How it was run: as §1

B1: Mermaid2 (Stilbonema majum) (protein)
chain: MGSSHHHHHHSSGLVPRGSHMAASGWLRSPQGTVVKLYRRSLSWSKADEFCKDVDGRLVVDRTADMHLFLIKNVLKEKKSRVWVGLRRTAPHSRTWIWSDGTRQNEDDLNTNLWLRDEPNDAAGEEECALFMYSPWEKAWGLNDYLCRGGCRSYQFICEKGIR
glycan array binding signal (z-score) [1]: 0.333 | glycan array binding signal (z-score) [2]: 1.76 | glycan array binding signal (z-score) [3]: -0.575 | glycan array binding signal (z-score) [4]: 0.558 | glycan array binding signal (z-score) [5]: -0.388 | glycan array binding signal (z-score) [6]: 4.48 | glycan array binding signal (z-score) [7]: -0.23 | glycan array binding signal (z-score) [8]: -0.477 | glycan array binding signal (z-score) [9]: -0.302 | glycan array binding signal (z-score) [10]: -0.551 | glycan array binding signal (z-score) [11]: -0.144 | glycan array binding signal (z-score) (Gal(b1-2)Gal): -0.539 | glycan array binding signal (z-score) [12]: 3.31 | glycan array binding signal (z-score) [13]: 4.69 | glycan array binding signal (z-score) [14]: -0.471 | glycan array binding signal (z-score) [15]: -0.152 | glycan array binding signal (z-score) (Gal(b1-4)Gal): 6.71 | glycan array binding signal (z-score) [16]: 0.467 | glycan array binding signal (z-score) (Gal(b1-4)Glc): -0.205 | glycan array binding signal (z-score) (Gal(b1-4)GlcNAc(b1-2)Man): 1.07 | glycan array binding signal (z-score) [17]: -0.652 | glycan array binding signal (z-score) [18]: 3.75 | glycan array binding signal (z-score) [19]: 0.034 | glycan array binding signal (z-score) [20]: -0.17 | glycan array binding signal (z-score) [21]: -0.278 | glycan array binding signal (z-score) [22]: 5.21 | glycan array binding signal (z-score) [23]: 0.308 | glycan array binding signal (z-score) [24]: -0.317
